Data: article PMC4336329 (PLoS ONE, 2015)
Screen size: about 310,000 compounds; about 14,000 (4.5%) showed an effect of 50% or more. The effect is printed as a negative number. The full list was thinned out, with strong results kept by preference.

molecular target: human ether-à-go-go-related gene (hERG) potassium channel (human, UniProt Q12809); experiment: primary screen, population patch clamp on CHO cells stably expressing hERG; higher = less effect of the substance
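Also: peak tail current of the secondary pulse compared with the same well before compound.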

Chain of human ether-à-go-go-related gene (hERG) potassium channel (Q12809 whole entry, looked up): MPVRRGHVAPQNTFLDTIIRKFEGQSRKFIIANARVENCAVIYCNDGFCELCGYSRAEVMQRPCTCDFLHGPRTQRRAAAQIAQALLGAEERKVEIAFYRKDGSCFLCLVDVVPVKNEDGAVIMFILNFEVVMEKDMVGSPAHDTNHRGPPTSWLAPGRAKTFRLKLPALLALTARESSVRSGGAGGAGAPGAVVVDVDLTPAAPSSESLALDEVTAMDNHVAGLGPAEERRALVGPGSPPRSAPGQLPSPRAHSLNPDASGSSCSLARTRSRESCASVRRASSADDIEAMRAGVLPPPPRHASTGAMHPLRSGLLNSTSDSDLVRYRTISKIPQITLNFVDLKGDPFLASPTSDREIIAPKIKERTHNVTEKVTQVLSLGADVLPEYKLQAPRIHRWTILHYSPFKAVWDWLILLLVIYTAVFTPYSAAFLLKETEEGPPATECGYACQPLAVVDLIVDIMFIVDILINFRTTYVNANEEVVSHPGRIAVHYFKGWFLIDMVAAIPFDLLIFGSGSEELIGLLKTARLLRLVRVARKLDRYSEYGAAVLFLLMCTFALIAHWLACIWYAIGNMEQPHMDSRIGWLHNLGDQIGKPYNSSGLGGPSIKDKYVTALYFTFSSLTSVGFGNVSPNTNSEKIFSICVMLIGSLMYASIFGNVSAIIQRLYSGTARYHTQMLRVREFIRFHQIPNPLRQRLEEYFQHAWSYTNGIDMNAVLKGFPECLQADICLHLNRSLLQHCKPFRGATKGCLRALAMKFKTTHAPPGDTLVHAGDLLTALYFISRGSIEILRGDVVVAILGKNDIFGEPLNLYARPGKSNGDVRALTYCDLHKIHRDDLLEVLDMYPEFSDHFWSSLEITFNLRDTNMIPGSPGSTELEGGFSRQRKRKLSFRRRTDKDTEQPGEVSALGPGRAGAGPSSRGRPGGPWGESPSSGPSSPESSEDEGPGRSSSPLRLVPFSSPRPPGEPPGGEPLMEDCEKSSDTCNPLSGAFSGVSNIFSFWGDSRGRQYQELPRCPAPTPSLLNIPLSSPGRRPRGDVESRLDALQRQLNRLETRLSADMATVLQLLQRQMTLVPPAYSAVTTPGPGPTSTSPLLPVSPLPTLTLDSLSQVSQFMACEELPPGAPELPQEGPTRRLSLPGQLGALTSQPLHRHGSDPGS

Structure (SMILES)	hERG current change (%, negative = inhibition) at 10uM [%]
CCC(C)n1c(-c2ccco2)nc2nc3ccccc3nc21 (centres unmarked)	-3.86
CCN(CC)CCn1c(OC)cc(=O)[nH]c1=O	17.6
Cc1ccc(C(=O)NCc2ccccc2F)cc1S(=O)(=O)N1CCCC1	4.12
O=C(Cn1nc(-c2ccccc2)ccc1=O)N1CCCCC1	-61.6
CC1CN(CCc2ccccc2)c2nc3c(c(=O)n(C)c(=O)n3C)n2C1 (centres unmarked)	-33.9
Cc1ccc2nc(N/N=C/c3ccco3)cc(C)c2c1	-64.3
CCN1C(=O)c2cccc3c(NC(=O)c4ccccc4)ccc1c23	9.37
CCCCC(NC(=O)c1cccc(Br)c1)C(=O)O (centres unmarked)	9.42
CC1CCCC(NCC(O)COC(c2ccc(F)cc2)c2ccc(F)cc2)C1C (centres unmarked)	-71.6
C=CCn1c(SCCC(=O)O)nnc1-c1cccs1	6.75
CCn1c(=O)c2ccccc2n(Cc2cccc(C)c2)c1=O	3.93
COc1cccc(C(C2C(=O)CC(C)(C)CC2=O)C2C(=O)CC(C)(C)CC2=O)c1	21.2
COc1ccc(-c2cc(C(=O)N3CCc4ccccc4C3)no2)cc1	-0.668
COc1ccc(C(CCN(Cc2ccc(OC)c(OC)c2)C(C)=O)C(C)C)cc1 (centres unmarked)	-52.3
C=C(C)CN1CC[C@]23c4c5ccc(O)c4O[C@H]2c2[nH]c4ccccc4c2C[C@@]3(O)C1C5.Cl.O	4.9
Cc1cc(O)c(C(C)C)cc1NC(=O)c1cccc(Cl)c1	-13.4
COc1ccc(C(=O)N2CCC(n3nnc4cc(F)ccc43)CC2)cc1OC	-61.6
CCN(CC)CCOc1ncnc2c1oc1ccccc12	-39.1
CC(C)c1ccc(S(=O)(=O)N2CCN(C(=O)n3ccnc3)CC2)cc1	-35.8
CCN(CC)CCNC(=O)c1ccc(NC(=O)c2ccc(Cl)c(S(=O)(=O)N3CCCCCC3)c2)cc1.Cl	-24
Cc1ccc(C(=O)COC(=O)c2ccccc2N2C(=O)C3C4CCC(C4)C3C2=O)cc1C (centres unmarked)	-19.2
O=C(CSc1ccccc1)NCCSCc1ccccc1	-3.89
CCOC(=O)c1cnc2ccccc2c1Nc1cc(C(=O)O)ccc1C	14.9
